PubChem BioAssay AID463075 (University of Pittsburgh Molecular Library Screening Center, 2010)
Out of some 220,000 compounds screened, about 150 (0.068%) were called active. The entries come from a sample that favours actives as a whole. Unmarked numbers belong to inactive results.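 The calls were made as follows: active = activation, meaning protection from cell death, of at least 50% relative to plate controls; inactive = activation below 50%.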

assay: rescue of FADD-deficient Jurkat cells from TNF-alpha death – single concentration, primary screen (AID 463075); settings: Jurkat FADD-/- TNF necroptosis rescue, ATP luminescence, 24 h; at 10 µM; stronger effect = higher value; 0 = TNF only, 100 = no-TNF cells;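 also: necroptosis triggered by 40 ng/mL TNF-alpha added together with compound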

Row | SMILES | activation (protection from cell death)
1 | CC1COc2ccccc2N1S(=O)(=O)c1ccccc1 (stereo unspecified) | -0.217%
2 | Cc1ccccc1-n1nc(C)c2c1N=C1C(Cl)=CC(Cl)=CN1C2c1ccc(C(=O)O)cc1 (stereo unspecified) | 1.37%
3 | CCOC(=O)CNC(=O)N1c2ccccc2Sc2ccccc21 | -1.84%
4 | O=C(Nc1ccc(F)cc1)c1cc2c(s1)CCCC2 | -1.43%
5 | COc1cc(C=O)ccc1Oc1nnnn1-c1ccccc1 | -3.04%
6 | CCN(CC)c1ccc(C(=O)c2cnc(/N=C/N(C)C)s2)cc1 | 2.87%
7 | CCCCCCC12CCC(C(=O)O)(CC1)CC2 | -1.53%
8 | CCc1cccc(CC)c1NC(=O)COc1ccccc1C(=O)c1cc(C#N)c(=O)n(C2CCCCC2)c1 | 1.06%
9 | CN(C)c1ccc(-n2cccc2/C=N/n2cnnc2)cc1 | 1.75%
10 | CCOC(=O)C(=O)C1C(=O)Nc2ccccc21 (stereo unspecified) | -0.27%
11 | COc1ccc(C(=S)Nc2ccccc2)cc1 | -4.07%
12 | Clc1ncn(CCOc2ccccc2)c1Cl | 3.48%
13 | Cc1cc(=O)oc2cc(OCC3CC(c4ccccc4Cl)=NO3)ccc12 (stereo unspecified) | -15.7%
14 | CN(C)CCNC(=O)/C(=C/c1cccc([N+](=O)[O-])c1)NC(=O)c1ccccc1 | 2.51%
15 | Cc1ccc(CC2S/C(=C(/C#N)C(=O)N3CCOCC3)N(c3ccccc3)C2=O)cc1 (stereo unspecified) | -0.961%
16 | CN(C(=O)CSc1nc(C2CC2)nc2ccccc12)c1nc(-c2ccccc2)cs1 | 0.753%
17 | O=C(O)c1ccccc1-c1ccccc1C(=O)NCc1cccnc1 | 0.395%
18 | COc1ccc(Br)cc1C(=O)Nc1cccc(C)c1C | 0.986%
19 | Cc1ccc(O)c(-c2cc(C(=O)NCc3ccccc3)[nH]n2)c1 | -18.4%
20 | Cc1nnsc1C(=O)NCc1c(F)cccc1Cl | 72.6% (active)
21 | O=[N+]([O-])c1ccc(N/N=C2/CCCCC2c2ccccn2)c([N+](=O)[O-])c1 (stereo unspecified) | 2.74%
22 | N#Cc1c(-c2ccc(Cl)cc2)c2c([nH]c1=S)CCCC2 | -2.48%
23 | O=C(COC(=O)Cc1ccc(Br)cc1)Nc1c(F)c(F)c(F)c(F)c1F | -0.784%
24 | O=C(Nc1ccn(Cc2ccccc2F)n1)c1ccc(COc2ccc(Cl)cc2Cl)o1 | -6.7%

Row | SMILES | activation (protection from cell death)
25 | Cc1ccc(S(=O)(=O)N2CCN(CC(=O)N/N=C/c3cc([N+](=O)[O-])ccc3Cl)CC2)cc1 | 4.63%
26 | COc1cc(OC)cc(C(=O)NC2CCN(C(=O)N3c4ccccc4Sc4ccccc43)CC2)c1 | -2.58%
27 | CCN1C(=O)/C(=C2/Sc3ccc(OC)cc3N2C)SC1=Nc1ccc(C)cc1 | -1.29%
28 | CN(C)Cc1ccc(F)cc1Sc1cc(Cl)ccc1Cl | 0.603%
29 | CCc1cccc(CC)c1NC(=S)Nc1ccc2cn[nH]c2c1 | -5.25%
30 | O=C(NC(Cc1c[nH]c2ccccc12)C(=O)N/N=C/c1ccc(Br)cc1)c1cccs1 (stereo unspecified) | -2.26%
31 | COc1ccc(-n2c(C)nn(CC3CC3)c2=O)cc1 | 68.3% (active)
32 | CCc1ccccc1NC(=O)CN(c1ccc(OC)cc1OC)S(=O)(=O)c1ccccc1[N+](=O)[O-] | 0.342%
33 | COc1ccc(/C=C/C(=O)c2cc(Br)ccc(=O)c2O)cc1 | -1.56%
34 | CCN(CC)C(=O)CSc1nnc(CNc2ccc(F)cc2)n1Cc1ccco1 | 0.256%
35 | N#Cc1c(N2CCCCC2)nc(N)c2c(N)nc(SCC(=O)O)cc12 | -7.92%
36 | Cc1csc(Nc2ccc(Cl)cc2)[n+]1-c1ccc(Cl)cc1 | 52.7% (active)
37 | COC(=O)CCNC(=O)c1ccc2[nH]c(C)c(C)c2c1 | -0.237%
38 | COc1ccc(CCN2C(=O)CC(N3CCC(C(N)=O)CC3)C2=O)cc1OC (stereo unspecified) | 1.77%
39 | Cc1cc(C(=O)OCC(=O)Nc2ccc(F)c(F)c2)c(C)o1 | 3.31%
40 | COc1ccc(Cl)cc1NC(=O)[C@@H]1CCCN1C(=O)c1cccs1 | 2.67%
41 | COc1ccc(N(CC(=O)NC2CCCCC2)S(=O)(=O)c2c(C)[nH]c(=O)[nH]c2=O)cc1 | -0.527%
42 | CCOC(=O)C1=C(c2ccccc2)NC(=S)NC1c1ccc(Cl)cc1 (stereo unspecified) | -2.28%
43 | CCOC(=O)c1c(CC(C)C)csc1/N=C/C1=C(O)CCCC1=O | 2.28%
44 | CCC(C)n1c(-c2cc(OC)c(OC)c(OC)c2)nc2nc3ccccc3nc21 (stereo unspecified) | -16.6%
45 | Cc1cc([N+](=O)[O-])nn1CC(=O)Nc1ccc(Cc2ccncc2)cc1 | 3.27%
46 | COC(=O)COc1cccc2c(=O)n(CC(=O)NCc3ccccc3)ccc12 | -12.7%
47 | COC(=O)c1ccc(CSc2ccccc2C)o1 | 6.63%
48 | O=C(Nc1ccccc1-c1ccccc1)c1cccs1 | -1.99%

Row | SMILES | activation (protection from cell death)
49 | CC(C)c1nc(CNC(=O)CC2C(=O)NCCN2Cc2ccoc2)cs1 (stereo unspecified) | -0.307%
50 | O=C(CS(=O)(=O)c1ccc(C(F)(F)F)cn1)NNC(=O)c1ccccc1 | -0.488%
51 | COc1ccc(NC(=O)C2=C(C)NC(=O)NC2c2ccccc2[N+](=O)[O-])cc1 (stereo unspecified) | 0.73%
52 | Cc1nn(C)c(C)c1S(=O)(=O)N1CCC(CO)(Cc2ccc(Cl)cc2)CC1 | -0.682%
53 | Cc1ccc(S(=O)(=O)NCCc2nnc3ccc(SCc4cccnc4)nn23)cc1 | -0.101%
54 | O=c1ccnc(Nc2ccc(Cl)cc2)[nH]1 | 2.1%
55 | C=C(C)COc1ccc(-c2nc(N)ncc2-c2ccccc2OC)c(O)c1 | 1.21%
56 | C=CCNC(=O)c1cc2nc(C3CC3)cc(C(F)F)n2n1 | 0.00242%
57 | O=C(Cc1c(F)cccc1Cl)Nc1ncc([N+](=O)[O-])s1 | 59.9% (active)
58 | CCCc1cc(=S)n2c([nH]c3ccccc32)c1C#N | -1.86%
59 | CCCOc1ccc(Cc2c(Cl)nc(SC)nc2NC)cc1 | -4.22%
60 | CCOc1ccccc1NC(=O)C12CC3CC(C1)CC(c1ccc(C)cc1)(C3)C2 | -1.89%
61 | O=C(NC(=S)Nc1cccc(-c2ccc(CO)o2)c1)c1cccs1 | -0.171%
62 | NC(=O)c1ccc(NC(=O)COC(=O)C(Cc2ccccc2)NC(=O)c2ccccc2)cc1 (stereo unspecified) | 0.97%
63 | O=C(Cc1c(F)cccc1Cl)Nc1ccc(-n2cnnn2)cc1 | 0.184%
64 | CCn1c2ccccc2c2cc(NC(=O)C/C(C)=N/NC(=O)c3ccccc3N)ccc21 | -9.27%
65 | CN(C(=O)COc1ncnc2c1cnn2-c1ccccc1)C1CCCCC1 | -0.83%
66 | NS(=O)(=O)c1ccc(NC(=S)NC(=O)c2cccc(Br)c2)cc1 | -0.737%
67 | Clc1ccc(-c2cc(C3CCNCC3)[nH]n2)c(Cl)c1 | 4.13%
68 | O=C1OCC2=C1C(c1ccccc1)CC(=O)N2c1cccc(F)c1 (stereo unspecified) | -0.757%
69 | CCC1CO/C(=C(\C(=C(Cl)Cl)N2CCOCC2)[N+](=O)[O-])N1 (stereo unspecified) | 0.241%
70 | CCOc1ccc(NC(=O)C2CC(=O)N=C(N)S2)cc1 (stereo unspecified) | 0.442%
71 | CC(NC(=S)NNS(=O)(=O)c1ccc(C(C)(C)C)cc1)c1ccccc1 (stereo unspecified) | 5.41%
72 | C=CCNC(=O)c1sc(SC)cc1-c1ccc(Cl)cc1 | -2.68%

Row | SMILES | activation (protection from cell death)
73 | Cn1nccc1NC(=O)Nc1ccc(OC(F)(F)F)cc1 | 2.9%
74 | COc1ccccc1C(=O)CSc1cccc[n+]1[O-] | -0.693%
75 | O=c1cc(N2CCCCC2)c(-c2ccccc2)nn1Cc1cccc(F)c1 | -0.813%
76 | COc1ccc(NC(=S)N2N=CCC2c2ccccc2)cc1 (stereo unspecified) | 87.5% (active)
77 | COc1ccc(S(=O)(=O)N2CCN(C(=O)c3cc(C)oc3C)CC2)cc1 | 2.28%
78 | CS(=O)(=O)c1ccc2nc(NC(=O)c3ccc(N4CCCC4=O)cc3)sc2c1 | -0.943%
79 | CCn1c2ccccc2c2cc(CC(N)=O)ccc21 | -1.12%
80 | CCN(CC(=O)Nc1cccc(S(N)(=O)=O)c1)Cc1nc2ccccc2c(=O)[nH]1 | 2.32%
81 | COc1ccc(CC(=O)NCc2nnc(SCC(=O)Nc3ncc(C)s3)n2C)cc1 | 1.73%
82 | COC(=O)c1ccc(CN(c2ccccc2OC)S(=O)(=O)c2cccs2)o1 | 0.0719%
83 | CCCC1(C(=O)OC)NC(c2ccco2)C2C(=O)N(C)C(=O)C21 (stereo unspecified) | 0.819%
84 | N#CC1(NC(=O)COc2ccc3oc4ccccc4c3c2)CCCCC1 | 1.8%
85 | CCCCCCCNc1nc(Cl)nc(NCCO)n1 | 5.58%
86 | Cc1nc(-c2ccccc2)cn2c1nc1ccccc12 | 0.981%
87 | Cc1ccc(N2C(=O)SC(N(CC(=O)O)c3ccc(C)cc3)C2=O)cc1 (stereo unspecified) | 0.355%
88 | CCN(CC)CCNC(=O)c1ccc(NC(=O)c2c(F)cccc2Cl)cc1 | -0.132%
89 | CN(C(=O)c1c(Cl)cnn1C)C12CC3CC(CC(C3)C1)C2 | -0.801%
90 | Cc1cc([N+](=O)[O-])nn1Cc1ccc(F)cc1 | 76.6% (active)
91 | Cc1ccc(S(=O)(=O)N(C)C)cc1NC(=O)COC(=O)c1c(C)noc1C | 0.89%
92 | C[C@@H]1C[C@@H]2O[C@H]2/C=C\C=C\C(=O)Cc2c(Cl)c(O)cc(O)c2C(=O)O1 | 36.6%
93 | O=C(C1=C[C@H](c2coc3ccccc3c2=O)C[C@H](OCc2ccc(CO)cc2)O1)N1CCOCC1 | 0.365%
94 | Cc1c([N+](=O)[O-])c(N)nn1C | 0.221%
95 | CNC(=O)c1nnc(Cc2ccc(Cl)cc2)o1 | 5.11%
96 | CC(C)CCN1C(=O)c2ccc(C(=O)Nc3cccc(S(N)(=O)=O)c3)cc2C1=O | -1.31%
